According to the supplement of paper PMC7156485:

Tested on: HCC1569
Assay: H1.0 immunofluorescence intensity relative to DMSO (% of DMSO); higher = stronger H1.0 induction, active = 140 or more
Conditions: concentration: 10 µM; 24 h
Method in brief: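 HCC1569 and TDF cells were seeded at 800 per well in 384-well plates in RPMI with 10% FBS and treated with compounds at 10 µM for 24 h at 37 °C, in triplicate. After fixation in 3.7% formaldehyde, cells were stained with a rabbit anti-H1.0 antibody, an AlexaFluor 647 secondary and DAPI, and six fields per well were imaged at ×10. H1.0 nuclear intensity or cell number is given as percent of the plate control, using the median of replicates, with HCC1569 values smoothed for positional effects.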
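Note: TDF is a line of transformed human dermal fibroblasts of mesenchymal origin.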

Structure (SMILES) | H1.0 immunofluorescence intensity
Cl.FC(F)(F)c1cc(COC2CCCNC2c2ccccc2)cc(C(F)(F)F)c1 [L-733,060 hydrochloride] | 118 (inactive)
CCCCCCCCCCCC=CCCCCC(=O)O [6(E)-Octadecenoic acid] | 89.5 (inactive)
CCCCCC(O)C=CC1C(O)CC(=O)C1CCCCCCC(=O)O (stereo not given) [Prostaglandin E1] | 101 (inactive)
CC1(C)CC=C(c2cnc3ccccc3c2)c2cc(C(=O)Nc3ccc(C(=O)O)cc3)ccc21 | 96.8 (inactive)
CC(C)=CCc1cc2c(cc1O)oc(=O)c1c3ccc(O)cc3oc21 | 106 (inactive)
CCOC(=O)Nc1ccc(NCc2ccc(F)cc2)nc1N.O=C(O)C=CC(=O)O [Flupirtine maleate] | 105 (inactive)
CN(C(Cc1ccc(OS(=O)(=O)c2cccc3cnccc23)cc1)C(=O)N1CCN(c2ccccc2)CC1)S(=O)(=O)c1cccc2cnccc12 (stereo not given) | 127 (inactive)
Nc1nc(=O)c2ncc(=O)[nH]c2[nH]1 [Isoxanthopterin] | 94.9 (inactive)
CC(C)NCC(O)COc1ccc(CCOCC2CC2)cc1.Cl (stereo not given) [Betaxolol hydrochloride] | 89.4 (inactive)
CC(=O)N[C@@H](CS)C(=O)O [N-Acetyl-L-Cysteine] | 118 (inactive)
COc1ccc2c(c1)c(CC(=O)Nc1ccc(NC(C)=O)cc1)c(C)n2C(=O)c1ccc(Cl)cc1 [N-(4-acetamidophenyl)indomethacinamide] | 149 (active)
CCOC(=O)C(C)(C)Oc1ccc(Cl)cc1 [Clofibrate] | 94.7 (inactive)
CS(=O)(=O)O.NC(=NC(=O)c1nc(Cl)c(N)nc1N)Nc1ccccc1 [Phenamil methanesulfonate] | 96.1 (inactive)
Cc1ccc(S(=O)(=O)Cc2nc(-c3ccc(C(=O)NCc4cccnc4)cc3)oc2C)cc1 | 127 (inactive)
Cc1nc2ccccn2c(=O)c1CCN1CCC(C(=O)c2ccc(F)cc2)CC1 [Pirenperone] | 103 (inactive)
CCN(CC)Cc1ccc(C(=O)N(CCc2ccccc2OC)[C@@H]2CCNC2)cc1.Cl.Cl | 115 (inactive)
CCCCCOC(=O)Nc1nc(=O)n(C2OC(C)C(O)C2O)cc1F (stereo not given) [Capecitabine] | 95.7 (inactive)
CCCOc1ccccc1-c1nc2[nH][nH]nc-2c(=O)n1 [Zaprinast] | 104 (inactive)
CC(=O)SCC(Cc1ccccc1)C(=O)NCC(=O)OCc1ccccc1 (stereo not given) [Racecadotril] | 104 (inactive)
O=C1NC(=O)c2c1c1c3ccccc3[nH]c1n1cncc21 [Isogranulatimide] | 134 (inactive)

Structure (SMILES) | H1.0 immunofluorescence intensity
Cc1cc2nc3c(=O)[nH]c(=O)nc-3n(C)c2cc1C=O | 115 (inactive)
CCN1CCCC1CNC(=O)c1cc(S(N)(=O)=O)ccc1OC (racemic) | 99.3 (inactive)
C=C(c1ccc(C(=O)O)cc1)c1cc2c(cc1C)C(C)(C)CCC2(C)C [Bexarotene] | 111 (inactive)
CC(=O)C1(O)CCC2C3CCC4=CC(=O)CCC4(C)C3CCC21C (stereo not given) [17- Hydroxyprogesterone] | 104 (inactive)
CS(=O)(=O)c1ccc(-c2cc(Br)sc2-c2ccc(F)cc2)cc1 | 95.6 (inactive)
CC(=O)O.O=C(O)c1ccc2c3c1cccc3c(=O)n1c3ccccc3nc21 | 105 (inactive)
CS(=O)(=O)O.Cc1ccc(NC(=O)c2ccc(CN3CCN(C)CC3)cc2)cc1Nc1nccc(-c2cccnc2)n1 [Imatinib] | 127 (inactive)
C=CC(C)(O)CCC1C(C)(O)CCC2C(C)(C)CCCC21C (stereo not given) [Sclareol] | 94.7 (inactive)
CCC=CCC=CCC=CCC=CCC=CCCCC(=O)O | 96.4 (inactive)
CC(=O)Oc1ccccc1C(=O)O [Acetylsalicylic Acid] | 102 (inactive)
COc1cc(C2Oc3cc(C4Oc5cc(O)cc(O)c5C(=O)C4O)ccc3OC2CO)ccc1O (stereo not given) [Silybine] | 90.2 (inactive)
O=C1NC(=O)C(c2cnc3ccccn23)=C1c1cn2c3c(cc(F)cc13)CN(C(=O)N1CCCCC1)CC2 | 176 (active)
CC(C)(CO)C(O)C(=O)NCCC(=O)O (stereo not given) [Pantothenic acid] | 98.2 (inactive)
C=C1CC2C3C=C(C)C4=CC(=O)CCC4(C)C3CCC2(C)C1(OC(C)=O)C(C)=O (stereo not given) [Melengestrol Acetate] | 109 (inactive)
NC1CCN(c2c(F)cc3c(=O)c(C(=O)O)cn(C4CC4)c3c2Cl)C1 (stereo not given) [Clinafloxacin] | 107 (inactive)
C=C1C(=O)OC2C1CCC(C)=CCCC1(C)OC21 (stereo not given) [Parthenolide] | 149 (active)
Cc1ncc([N+](=O)[O-])n1CCO [Metronidazole] | 99.3 (inactive)
CCCCCC#CCC#CCC#CCC#CCCCC(=O)O [5,8,11,14-Eicosatetraynoic acid] | 103 (inactive)
Nc1ccn(C2CCC(CO)O2)c(=O)n1 (stereo not given) [2',3'-dideoxycytidine] | 87.7 (inactive)
CCCCCC(O)C=CC=CCCCCCCCCCC(=O)O (stereo not given) | 96.8 (inactive)
